Results on eight molecules are retold here after PubChem BioAssay (NCI).

The panel holds about 83,000 compounds, 20% with a hit somewhere; the sample as a whole holds those more often.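 Activity criterion: percent growth below 10, measured after cells in 96-well plates were exposed to a single compound concentration for 48 hours.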 Values without a mark were called inactive. The source made the active and inactive calls.

Holding throughout (assay): NCI-60 one-dose screen, 48 h (100 = growth as untreated, 0 = no growth, -100 = all killed)
What all share (conditions): 10 µM unless noted

Experiment [1] has as its system DU-145 prostate.
The test system of experiment [2] is K-562 leukemia.
In experiment [3] the test system is MALME-3M melanoma.
For experiment [4], the system named is MDA-MB-231 breast.
Experiment [5] deals with RXF 393 renal.
For experiment [6], the system named is SF-268 CNS.
In experiment [7] the test system is SF-295 CNS.
In experiment [8] the test system is SF-539 CNS.
The test system of experiment [9] is UACC-257 melanoma.
In experiment [10] the test system is M14 melanoma.
Experiment [11] deals with HT29 colon.
The subject of experiment [12] is SNB-75 CNS.
The subject of experiment [13] is SNB-19 CNS.
Experiment [14] concerns U251 CNS.
Experiment [15] deals with PC-3 prostate.
The subject of experiment [16] is SK-MEL-5 melanoma.
Experiment [17] has as its system UACC-62 melanoma.
Experiment [18] relates to LOX IMVI melanoma.
Experiment [19] has as its system SK-MEL-28 melanoma.

Consider `COc1ccc(NC(=S)NNc2ccc(-c3ccc(OC)c(OC)c3)nn2)cc1`, for which the growth in experiment [1] was 107%; in experiment [2] it was 104%; in [3], 112%; in [4], 96.1%; in experiment [5], 120%; in experiment [6], 92.9%. For the same molecule, the growth was 101% in experiment [7]; 97.6% in experiment [8]; 103% in [9]; 99.2% in experiment [10]; 109% in experiment [11]; 74.4% in experiment [12]. The growth in [13] is 97.1%; in experiment [14], 76.6%; in experiment [15], 104%; in experiment [16] it was 101%; in [17], 102%; in experiment [18], 97.8%. For the same molecule, the growth in experiment [19] was 113%.
Turning to `O=C(Nc1ccc(Oc2ccc(F)cc2)c(Cl)c1)c1cccnn1`, the growth was 76.7% in [1]; 55.5% in experiment [2]; 105% in experiment [3]; 88.1% in [4]; 82.6% in experiment [5]; 80.4% in experiment [6]. Further, the growth was 73.4% in experiment [7]; 85.5% in experiment [8]; 64.3% in [9]; 114% in experiment [10]; 76.7% in experiment [11]; 87.8% in experiment [12]. Also, the growth in experiment [13] is 66.2%; in experiment [14], 62.9%; in [15], 64.4%; in experiment [16] it was 30.7%; in experiment [17], 62.5%; in [18] it was 72.8%. For the same molecule, the growth in [19] is 90.9%.
Take `O=[N+]([O-])c1cccc(/C=C/c2ccc3ccccc3n2)c1`: the growth was 71.4% in experiment [1]; 94.7% in [2]; 68.5% in [3]; 45.7% in experiment [4]; 62.1% in [5]; 72.9% in [6]. The growth in [7] is 53.2%; in [8], 78.1%; in experiment [9], 74.8%; in experiment [10], 82.3%; in experiment [11], 76.5%; in [12] it was 7.41% (active). Besides, the growth in experiment [13] was 64.1%; in experiment [14], 72.2%; in experiment [16], 82%; in [17] it was 82.9%; in experiment [18], 70.5%; in [19], 87.3%.
`CC1(C)CC[C@]2(C(N)=O)CC[C@]3(C)C(=CC[C@@H]4[C@@]5(C)C/C(=C/c6ccncc6)C(=O)C(C)(C)[C@@H]5CC[C@]43C)[C@@H]2C1`: the growth in [1] is -36.4% [100 µM] (active); in experiment [2], 3.83% [100 µM] (active); in [3], -84.9% [100 µM] (active); in experiment [4], -75% [100 µM] (active); in experiment [5], -52.5% [100 µM] (active); in [6], -37.2% [100 µM] (active). In addition, the growth in [7] is -64.4% [100 µM] (active); in [8], -68.1% [100 µM] (active); in [9], -58.6% [100 µM] (active); in experiment [10], -24.4% [100 µM] (active); in experiment [11], -65.4% [100 µM] (active); in experiment [12] it was -86.4% [100 µM] (active). For the same molecule, the growth was -83.8% [100 µM] (active) in [13]; -81.1% [100 µM] (active) in experiment [14]; -33.5% [100 µM] (active) in experiment [15]; -71.1% [100 µM] (active) in experiment [16]; -79.7% [100 µM] (active) in experiment [17]; -64.7% [100 µM] (active) in experiment [19].
On to `Cc1ccc(Cn2c(O)c(N=NC(=O)c3ccc(S(N)(=O)=O)cc3)c3ccccc32)cc1`, for which the growth in experiment [1] was 107%; in experiment [2] it was 99.2%; in experiment [3], 97.1%; in [4], 97.2%; in experiment [5], 91.2%; in experiment [6] it was 98.6%. Besides, the growth was 101% in experiment [7]; 108% in experiment [8]; 98% in experiment [9]; 112% in experiment [10]; 111% in [11]; 92.4% in [12]. In addition, the growth is 100% in experiment [13]; 97.8% in experiment [14]; 94.5% in experiment [15]; 98.5% in experiment [16]; 86.7% in experiment [17]; 103% in [18]. Besides, the growth in [19] is 106%.
For the molecule `O=C(N/N=C\c1cc(Cl)ccc1O)N/N=C/c1cc(Cl)ccc1O`, the growth is 87.4% in experiment [1]; 18.4% in experiment [2]; 74.1% in [3]; 48.3% in [4]; 85% in experiment [5]; 57.9% in experiment [6]. Further, the growth in [7] is 25.5%; in experiment [8], 39.3%; in [9], 65.5%; in experiment [10] it was 50.4%; in [11], 93.9%; in experiment [12], 39.8%. The growth in [13] is 58.2%; in experiment [14], 49.9%; in experiment [15], 40%; in [16], 52.1%; in experiment [17] it was 54.7%; in experiment [19], 80.4%.
As to `CSc1cccc([N+](=O)[O-])c1`, the growth in experiment [1] is 110%; in [2] it was 96.6%; in experiment [3], 103%; in experiment [4], 101%; in [5], 99%; in [6] it was 110%. Further, the growth is 106% in experiment [7]; 96.2% in experiment [8]; 103% in [9]; 102% in [10]; 90.2% in [11]; 110% in [13]. Moreover, the growth in experiment [14] is 109%; in [15], 96.9%; in experiment [16], 99.8%; in experiment [17] it was 98%; in [18], 92.5%; in [19] it was 111%.
Regarding `O=C(O)CC1CCCCC1c1ccccc1` (stereo not drawn), the growth was 117% in experiment [1]; 109% in experiment [2]; 112% in [3]; 116% in [4]; 106% in experiment [5]; 109% in [6]. For the same molecule, the growth was 100% in [7]; 91.9% in experiment [8]; 112% in [9]; 97.2% in experiment [10]; 101% in experiment [11]; 106% in [12]. Moreover, the growth in experiment [13] is 106%; in experiment [14] it was 105%; in [15], 90%; in [16] it was 105%; in [17], 102%; in experiment [18], 103%. Further, in [19], the growth is 119%.
